Source: PubChem (National Center for Advancing Translational Sciences (NCATS))
Giardia killer – kills Giardia lamblia; activity change, % at 7.66 µM, hits read low; Giardia lamblia trophozoite viability; AID 540267; hit rate 0.15% among 340,000; in the data active means activity change below about -80%; inconclusive means between about -30% and that limit;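 further: parasites exposed to compound for two days anaerobically before the ATP read; on the % scale 0 is the no-effect control and ±100 the full control effect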
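Trophozoites 100 cells/well + cpd; 48 hrs, 37 deg C, anaerobic. ATPLite 1-Step added, 15-30 min RT, luminescence read (ATP-based viability).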
KB-V1 cytotox – kills drug-selected multidrug resistant KB-V1 cells; Potency, µM (top dose mostly 46.1 µM), actives largely listed as cytotoxic; hit rate 3.4% among 400,000; KB-V1 MDR cells viability, CellTiter-Glo, 72 h; further: potency means the concentration at half of the fitted maximal effect; on the % scale 0 is the no-effect control and ±100 the full control effect; nearly all actives have a fitted effect of over 60% in size
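Compound-treated KB-V1 multidrug-resistant cells, 72 h, 37 degrees C; viability by CellTiter-Glo. Fitted qHTS curves give the values.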
MCF10A rerep – DNA re-replication induction in MCF 10a cells. MCF 10A DNA re-replication, Hoechst nuclear intensity, 48 h. Potency, µM (highest dose often 46.1 µM), without a hit: top-dose activity, positive = re-replication, hits mostly activators. hit rate 2.9% among 350,000; further: potency means the concentration at half of the fitted maximal effect; % of control where 0% means no effect; nearly all actives have a fitted effect of over 50% in size
ASM inhibitor – human S-ASM enzyme inhibition. P17405. placental ASM, HMU-PC fluorogenic substrate, 60 min. Potency, µM (series often up to 57.5 µM), inactives show top-dose activity change, negative = inhibition, hits mostly inhibitors. hit rate 0.006% among 340,000. AID 504937; further: potency means the concentration at half of the fitted maximal effect
Target sequence (P17405 47-631 limits assumed): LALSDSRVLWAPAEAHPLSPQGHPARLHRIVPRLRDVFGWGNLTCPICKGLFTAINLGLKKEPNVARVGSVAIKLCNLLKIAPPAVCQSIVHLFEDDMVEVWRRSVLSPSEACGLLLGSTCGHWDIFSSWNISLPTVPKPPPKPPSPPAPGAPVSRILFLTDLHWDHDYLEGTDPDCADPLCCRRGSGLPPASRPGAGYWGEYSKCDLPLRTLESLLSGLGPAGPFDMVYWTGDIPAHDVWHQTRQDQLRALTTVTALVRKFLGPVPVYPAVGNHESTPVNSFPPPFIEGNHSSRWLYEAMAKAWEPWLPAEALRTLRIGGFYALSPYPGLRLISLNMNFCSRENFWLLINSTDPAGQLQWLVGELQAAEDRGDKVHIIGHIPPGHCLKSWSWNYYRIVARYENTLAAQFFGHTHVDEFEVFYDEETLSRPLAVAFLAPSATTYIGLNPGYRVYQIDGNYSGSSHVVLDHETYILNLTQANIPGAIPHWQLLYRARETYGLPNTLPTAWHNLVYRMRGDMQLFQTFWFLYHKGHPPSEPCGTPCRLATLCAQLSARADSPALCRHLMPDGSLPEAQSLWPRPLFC
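Human placenta-derived ASM enzyme was preincubated with compound for 10 minutes at room temperature, then given fluorogenic substrate HMU-PC0 (9 uM final) for 60 minutes at 37 °C; a pH 10 stop preceded fluorescence reading at Ex 386/Em 447 nm.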
KB-3-1 cytotox – KB-3-1 parental cell cytotoxicity. Potency, µM (top dose mostly 46.1 µM), usual class: cytotoxic. KB-3-1 viability, CellTiter-Glo ATP luminescence, 72 h. hit rate 1.4% among 400,000; further: potency means the concentration at half of the fitted maximal effect; on the % scale 0 is the no-effect control and ±100 the full control effect; nearly all actives have a fitted effect of over 60% in size
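KB-3-1 parental drug-naive adenocarcinoma cells in DMEM/10% FBS, incubated 72 h at 37 C with pin-transferred compounds across a concentration series. Viability by CellTiter-Glo luminescence; concentration-response curves fitted after normalization.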
SW480 rerep – induces DNA re-replication in SW480 colon adenocarcinoma cells; Potency, µM (titrated, usually from 46.1 µM), for inactives: top-dose re-replication activation, usual class: activators; AID 624297; hit rate 1.8% among 340,000; SW480 DNA re-replication, Hoechst DNA content imaging, 48 h; further: potency means the concentration at half of the fitted maximal effect; % of control where 0% means no effect; nearly all actives have a fitted effect of over 55% in size
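Compounds, transferred as 23 nL by pin tool, were incubated with cells for 48 hr; DNA content per nucleus was then quantified by Hoechst staining and fluorescence plate imaging.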
Active calls of the source: *; i = inactive; ? = inconclusive; . = not tested or not shown; ! = not active in a repeat; [ ] = dose if it differs, or a comment. Hits are enriched below; roughly 6.9% of the tested compounds scored in any of these assays. Unless noted, the call rests on the fitted dose curve; in most records, active means well fitted curve in the direction sought with a large enough effect; inconclusive means small, poorly fitted or top-dose-only effect, or another doubt; inactive means no such curve, though single readings can be large; an effect the other way counts as inactive or inconclusive.

SMILES | Giardia killer | KB-V1 cytotox | MCF10A rerep | ASM inhibitor | KB-3-1 cytotox | SW480 rerep
Cc1cccc(-c2onc3ccc(C(=O)/C=C/N(C)C)cc23)c1 | -29 | i | ? | 1% | i | ?
CCOc1ccc(CNC(=O)c2ccc(Sc3ccc(Cl)cc3)c(NC(C)=O)c2)cc1 | -15 | 8.2µM* | ? | -10% | ? | 4%
Cc1ccc(N(CC(=O)Nc2ccc(S(=O)(=O)N3CCOCC3)cc2)S(C)(=O)=O)cc1C | -11 | 23µM* | 2% | 0% | i | 3%
CCn1ncc(/C=N\NC(=O)COc2cc(C)cc(C)c2)c1C | 6 | 12µM* | 9% | -3% | ? | ?
O=c1[nH]c(CN2CCN(S(=O)(=O)/C=C/c3ccccc3)CC2)nc2ccccc12 | 14 | i | 28% | -1% | i | 2%
O=C(O)CCc1ccc(-c2ccccc2)n1CC(=O)Nc1ccccc1C(F)(F)F | . | i | . | . | i | .
CC(C)c1ccc(C(=O)NCCCN2CCN(CCCNC(=O)c3ccc(C(C)C)cc3)CC2)cc1 | 2 | ? | 23µM* | -3% | i | ?
COc1cccc(NC(=O)CN(C)C(=O)c2cc(-c3ccco3)nc3ccccc23)c1 | -2 | i | 19% | 225% | i | -466%
C=CCn1c(SCC(=O)N2CCN(c3ccccc3)CC2)nnc1-c1ccco1 | -6 | 13µM* | 9% | -2% | i | -5%
COc1ccc(C)c2sc(N3CCN(C(=O)c4ccco4)CC3)nc12 | . | i | . | . | i | .
O=C(CSc1ccsc1[N+](=O)[O-])N1CCN(c2ccc(Cl)cc2)CC1 | ? | i | -1% | -9% | i | 2%
CC1(C)OC(=O)C2(Cc3ccc(Cl)cc3N3CCCC32)C(=O)O1 (centres undefined) | 11 | i | . | . | i | .
COc1cc2ccccc2cc1C(=O)N/N=C/c1cccnc1 | -3 | ? | -2% | 3% | 16µM* | 1%
Cc1cc(-c2ccc(N=Nc3ccc4c(S(=O)(=O)O)cc(S(=O)(=O)O)c(N)c4c3O)c(C)c2)ccc1N=Nc1ccc2c(S(=O)(=O)O)cc(S(=O)(=O)O)c(N)c2c1O | . | . | -7% | . | . | -2%
CCOC(=O)N1CCN(C(=O)c2ccc3nc(SCc4ccc(F)cc4)n(C)c3c2)CC1 | -7 | 9.2µM* | 17% | -1% | i | -4%[9.22 µM]
COc1ccc(CN2CCC3CC2c2cc(Cl)ccc23)cc1 (centres undefined) | -16 | i | ? | 0% | ? | -4%[9.22 µM]
CCCOc1cc(C)c(S(=O)(=O)N2CCOCC2)cc1C | . | . | 5% | . | . | -1%
CCOC(=O)c1ccc(N2C(=O)c3n[nH]c(-c4cccs4)c3C2c2ccc(OC)cc2OC)cc1 (centres undefined) | . | 26µM* | . | . | ? | .
Nc1nc2ccccc2cc1C(=O)NCCCCc1ccccc1 | . | 2.6µM* | . | . | i | .
Cc1cc(NC(=O)Nc2nnc(N3CCCCC3)s2)ccc1Br | . | ? | . | . | i | .
Nc1nc2ccccc2n1/N=C/c1ccc2c(c1)OCO2 | -3 | ? | -6% | -2% | i | 21µM*
O=C(COC(=O)CCC1CCCC1)Nc1ccc(Cl)cc1F | 10 | i | -6% | -1% | i | 23µM*
O=C(N/N=C/c1ccc([N+](=O)[O-])o1)c1cc(-c2cccc(Br)c2)nc2ccccc12 | -86* | ? | 29% | -5% | ? | 15%[9.22 µM]
O=C(CCl)N(c1ccccc1)C1CCS(=O)(=O)C1 (centres undefined) | 5 | ? | ? | 6% | i | 16µM*
COc1ccc2nc(NC(=O)C3CCCN3S(=O)(=O)c3ccc(C)cc3)sc2c1 (centres undefined) | 3 | 18µM* | 15% | -12% | i | 5%
SMILES | Giardia killer | KB-V1 cytotox | MCF10A rerep | ASM inhibitor | KB-3-1 cytotox | SW480 rerep
COC(=O)CN1C(=O)[C@@H]2[C@H](C1=O)[C@@H]1CC(C(=O)OC)=C[C@@H](C(=O)OC)C3C1=C(C(=O)[C@]3(C)NC(=O)c1ccccc1)[C@@H]2C (some centres undefined) | 12 | . | . | . | . | .
COc1cccc(CNC(=O)Cc2ccc(NC(=O)N3CCCCc4ccccc43)cc2)c1OC | . | i | . | . | i | .
COc1ccccc1/C=C1\S/C(=N/NC(=O)c2cccc(Br)c2)NC1=O | -16 | ? | 10µM* | -6% | 8.2µM* | 16%
Cc1ccc(NC2=C(NCCO)C(=O)c3ccccc3C2=O)cc1 | -4 | i | 19% | -1% | ? | ?
Cc1ccc(C)c(OCCC(=O)OCC(=O)NCCNC(=O)COC(=O)CCOc2cc(C)ccc2C)c1 | 4 | i | -5% | -7% | i | -2%
Cc1cccc(N2CCN(C(=O)CCCn3ncn4c(cc5occc54)c3=O)CC2)c1C | . | i | . | . | i | .
COc1cc(C(=O)N/N=C/c2cc([N+](=O)[O-])cs2)cc(OC)c1OC | -18 | 1.2µM* | 5.8µM* | 3% | ? | ?
COc1ccccc1NC(=O)c1oc2ccccc2c1C | . | i | . | . | i | .
Cc1c(Cl)cccc1NS(=O)(=O)c1ccccc1 | -3 | 18µM* | 27% | 2% | i | 1%
Cc1ccc(NC(=O)CS(=O)CC(=O)NCCCc2ccccc2)cc1Cl (centres undefined) | -16 | i | ? | 1% | i | 7.3µM*
COc1ccc(C)cc1NC(=O)c1nn(-c2ccccc2)cc1OC | 2 | ? | 23µM* | -4% | ? | 22%
CCCCSCCCNC(=O)c1cn(C)c2ccc(S(=O)(=O)N3CCCCCC3)cc2c1=O | . | i | . | . | ? | .
Cc1cc(C)c(C#N)c(SCc2cn3c(C)cccc3n2)n1 | 4 | 18µM* | -5% | 0% | i | .
Cc1cccc(C(=O)Oc2ccccc2/C=N/Nc2ccc([N+](=O)[O-])cc2)c1 | -6 | i | ? | 2% | ? | 13µM*
CCCn1nc(NC(=O)c2ccco2)c2cc3ccccc3nc21 | 3 | ? | 16µM* | 338% | ? | 18µM*
CSc1nc2cc(Oc3cccc(Cl)c3Cl)c(Cl)cc2[nH]1 | 1 | i | 9.2µM* | -3% | i | 10%
COC(=O)c1c(C)oc2ccc(NS(=O)(=O)c3cc(OC)ccc3OC)cc12 | -20 | 10µM* | ? | -11% | 26µM* | 15%
Cc1ccc(O/C=C2/Nn3c(nnc3-c3cc(-c4ccccc4)n[nH]3)S2)cc1 | 15 | i | . | . | i | .
